The panel holds about 83,000 compounds, 20% with a hit somewhere; the sample as a whole holds those more often.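 For each line, cells grew in 96-well plates with the test compound present at a single concentration for 48 hours.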 Values without a mark were called inactive. Active and inactive are the calls of the source. How the source made its calls: active means growth percent below 10; inactive means the rest.
Columns and labels:
Test in all cases: NCI-60 one-dose screen, 48 h (100 = growth as untreated, 0 = no growth, -100 = all killed)
Conditions in all cases: 10 µM unless noted
[1] = test system: RPMI-8226 leukemia
[2] = test system: OVCAR-8 ovarian
[3] = test system: OVCAR-5 ovarian
[4] = test system: OVCAR-4 ovarian
[5] = test system: SK-OV-3 ovarian
[6] = test system: IGROV1 ovarian
[7] = test system: OVCAR-3 ovarian
[8] = test system: HS 578T breast
[9] = test system: SR leukemia

| SMILES | growth [1] | growth [2] | growth [3] | growth [4] | growth [5] | growth [6] | growth [7] | growth [8] | growth [9] |
| --- | --- | --- | --- | --- | --- | --- | --- | --- | --- |
| O=c1[nH]c2ccc([N+](=O)[O-])cc2c(=O)o1 | 98.5% | 104% | 101% | 98.8% | 102% | 105% | 113% | – | – |
| ClCCN(CCCl)c1ccc(/C=N\N=C\c2ccc(N(CCCl)CCCl)cc2)cc1 | 39.8% | 33.8% | 107% | – | 19.6% | 71.5% | 55.7% | 78.2% | – |
| O=C1NC(=O)C(=Cc2cn(C(=O)c3ccccc3)c3ccccc23)C(=O)N1 | 114% | 92.3% | 94.7% | 92.1% | 91.5% | – | 108% | 103% | 90.5% |
| COC(=O)[C@H](C[C@H](Cc1ccccc1)NC(=O)c1csc([C@@H](C[C@H](C(C)C)N(C)C(=O)[C@@H](NC(=O)[C@H]2CCCCN2C)C(C)C)OC(C)=O)n1)NC(=O)OCc1ccccc1 | -13.9% [8.5 µM] (active) | 22% [8.5 µM] | 26.1% [8.5 µM] | 40.4% [8.5 µM] | 22.9% [8.5 µM] | 13% [8.5 µM] | -12.2% [8.5 µM] (active) | 15.3% [8.5 µM] | -16.9% [8.5 µM] (active) |
| C=CCCCN=C=S | 49% | 89.6% | 86.9% | 88.8% | 70.7% | 72% | 57.8% | 98% | 27% |
| Cc1cc(N(CCCl)CCCl)ccc1C=Nc1cccnc1 | 78.3% | 78.2% | 28.2% | 80.6% | 61.3% | 99.2% | 87.5% | 113% | 43.9% |

Source: PubChem BioAssay (NCI)
